One test has as its system AAK1. Also on record: species or system human, MV4-11 + K-562 + COLO205 + SK-N-BE2 + OVCAR-8. The following applies: read-out: apparent Kd, compound concentrations: 100 nM and 1000 nM (sheet 'Samples'), n = 1.
The test system of another test is BMP2K. More on the design: species or system human, MV4-11 + K-562 + COLO205 + SK-N-BE2 + OVCAR-8. The following applies: read-out: apparent Kd, compound concentrations: 100 nM and 1000 nM (sheet 'Samples'), n = 1.
For a further test, the system named is CLK1. Also on record: species or system human, MV4-11 + K-562 + COLO205 + SK-N-BE2 + OVCAR-8. The following applies: read-out: apparent Kd, compound concentrations: 100 nM and 1000 nM (sheet 'Samples'), n = 1.
In a further test the test system is CLK4. More on the design: species or system human, MV4-11 + K-562 + COLO205 + SK-N-BE2 + OVCAR-8. The following applies: read-out: apparent Kd, compound concentrations: 100 nM and 1000 nM (sheet 'Samples'), n = 1.
A further test has as its system CSNK2A1;CSNK2A3. More on the design: species or system human, MV4-11 + K-562 + COLO205 + SK-N-BE2 + OVCAR-8. The following applies: read-out: apparent Kd, compound concentrations: 100 nM and 1000 nM (sheet 'Samples'), n = 1.
The subject of a further test is CSNK2A2. Also on record: species or system human, MV4-11 + K-562 + COLO205 + SK-N-BE2 + OVCAR-8. The following applies: read-out: apparent Kd, compound concentrations: 100 nM and 1000 nM (sheet 'Samples'), n = 1.
In another test the test system is FLT4. Also on record: species or system human, MV4-11 + K-562 + COLO205 + SK-N-BE2 + OVCAR-8. The following applies: read-out: apparent Kd, compound concentrations: 100 nM and 1000 nM (sheet 'Samples'), n = 1.
The subject of a further test is GAK. Also on record: species or system human, MV4-11 + K-562 + COLO205 + SK-N-BE2 + OVCAR-8. The following applies: read-out: apparent Kd, compound concentrations: 100 nM and 1000 nM (sheet 'Samples'), n = 1.
For a further test, the system named is GSK3A. More on the design: species or system human, MV4-11 + K-562 + COLO205 + SK-N-BE2 + OVCAR-8. The following applies: read-out: apparent Kd, compound concentrations: 100 nM and 1000 nM (sheet 'Samples'), n = 1.
The test system of the next test is GSK3B. More on the design: species or system human, MV4-11 + K-562 + COLO205 + SK-N-BE2 + OVCAR-8. The following applies: read-out: apparent Kd, compound concentrations: 100 nM and 1000 nM (sheet 'Samples'), n = 1.
The next test deals with MELK. More on the design: species or system human, MV4-11 + K-562 + COLO205 + SK-N-BE2 + OVCAR-8. The following applies: read-out: apparent Kd; compound concentrations: 100 nM and 1000 nM (sheet 'Samples'), CATDS: 6.9590061702447499E-3; n = 1.
Another test has as its system NUAK1. More on the design: species or system human, MV4-11 + K-562 + COLO205 + SK-N-BE2 + OVCAR-8. The following applies: read-out: apparent Kd, compound concentrations: 100 nM and 1000 nM (sheet 'Samples'), n = 1.
Another test concerns PAK4. Also on record: species or system human, MV4-11 + K-562 + COLO205 + SK-N-BE2 + OVCAR-8. The following applies: read-out: apparent Kd, compound concentrations: 100 nM and 1000 nM (sheet 'Samples'), n = 1.
A further test has as its system PRKAG1. More on the design: species or system human, MV4-11 + K-562 + COLO205 + SK-N-BE2 + OVCAR-8. The following applies: read-out: apparent Kd, compound concentrations: 100 nM and 1000 nM (sheet 'Samples'), n = 1.
The target in a further test is Q6ZSR9 (human, UniProt Q6ZSR9). More on the design: species or system MV4-11 + K-562 + COLO205 + SK-N-BE2 + OVCAR-8. The following applies: read-out: apparent Kd, compound concentrations: 100 nM and 1000 nM (sheet 'Samples'), n = 1.
Another test concerns RET. More on the design: species or system human, MV4-11 + K-562 + COLO205 + SK-N-BE2 + OVCAR-8. The following applies: read-out: apparent Kd, compound concentrations: 100 nM and 1000 nM (sheet 'Samples'), n = 1.
Another test deals with SIK2. More on the design: species or system human, MV4-11 + K-562 + COLO205 + SK-N-BE2 + OVCAR-8. The following applies: read-out: apparent Kd, compound concentrations: 100 nM and 1000 nM (sheet 'Samples'), n = 1.
For a further test, the system named is PKN1. Also on record: species or system human, MV4-11 + K-562 + COLO205 + SK-N-BE2 + OVCAR-8. The following applies: read-out: apparent Kd; compound concentrations: 100 nM and 1000 nM (sheet 'Samples'), CATDS: 1.0439948324783401E-2; n = 1.
Test [1] concerns PKN3. Also on record: species or system human, MV4-11 + K-562 + COLO205 + SK-N-BE2 + OVCAR-8. The following applies: read-out: apparent Kd, n = 1.
Test [2] deals with PKN3. The following applies: hek293t cells.

Where two headings read alike, the source gives them in different places.
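Throughout, for IC50: NanoBRET target engagement in HEK293T cells transiently expressing full-length PKN3 with C-terminal NanoLuc, displacement of fluorescent tracer K5 (500 nM), BRET read after 2 h equilibration at 37 °C.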

Q6ZSR9, sequence (Q6ZSR9 whole entry, looked up): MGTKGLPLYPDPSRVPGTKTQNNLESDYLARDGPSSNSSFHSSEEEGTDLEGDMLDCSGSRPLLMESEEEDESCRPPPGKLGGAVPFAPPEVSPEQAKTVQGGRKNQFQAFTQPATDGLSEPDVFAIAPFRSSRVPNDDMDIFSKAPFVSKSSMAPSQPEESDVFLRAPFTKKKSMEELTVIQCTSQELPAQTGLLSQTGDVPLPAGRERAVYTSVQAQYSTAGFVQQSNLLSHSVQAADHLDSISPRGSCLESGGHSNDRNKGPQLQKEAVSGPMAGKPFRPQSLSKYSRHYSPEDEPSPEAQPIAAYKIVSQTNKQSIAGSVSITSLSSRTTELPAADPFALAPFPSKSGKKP

As to `COc1ccc(Nc2ncc(C#N)c(Nc3ccccc3C(N)=O)n2)cc1N1CCN(C)CC1.Cl` [GSK1558669A], the potency estimated from few doses with AAK1 (CATDS: 1.0489274011292E-2) is 164 nM; with BMP2K (CATDS: 9.7460630022759408E-3) it was 204 nM; in the test with CLK1 (CATDS: 1.6853937375741E-2), 52 nM; in the test on CLK4 (CATDS: 1.78351826711012E-2), 46.4 nM; in the test on CSNK2A1;CSNK2A3 (CATDS: 3.32003717220812E-2) it was 15.7 nM; in the test on CSNK2A2 (CATDS: 5.84237607609163E-2), 7.02 nM. In addition, the potency estimated from few doses with FLT4 (CATDS: 6.1594984322683802E-2) was 6.55 nM; in the test with GAK (CATDS: 7.1387437274862903E-3) it was 650 nM; with GSK3A (CATDS: 2.2002232250464899E-2), 31.1 nM; in the test with GSK3B (CATDS: 2.1185466534455601E-2), 33.3 nM; with MELK, 733 nM; with NUAK1 (CATDS: 1.9495800971078701E-2), 39 nM. Further, the potency estimated from few doses in the test on PAK4 (CATDS: 1.03985583586522E-2) is 168 nM; with PRKAG1 (CATDS: 1.48267658268137E-2), 68.5 nM; in the test with Q6ZSR9 (CATDS: 1.17172228407674E-2), 121 nM; in the test on RET (CATDS: 1.6777420038619099E-2), 52.5 nM; in the test on SIK2 (CATDS: 3.5509703257123403E-2), 14.1 nM.
For `Cl.Nc1c(C(=O)c2cccc(C#CCN3CCCCC3)c2)cnn1-c1ccc(F)cc1` [RO1154461-001], the potency estimated from few doses was 607 nM in the test on AAK1 (CATDS: 1.4474046603820999E-2); 1000 nM in the test on BMP2K (CATDS: 1.20459910405703E-2); 552 nM with CLK1 (CATDS: 1.5060802907151999E-2); 679 nM in the test with CLK4 (CATDS: 1.3844573276346099E-2); 1140 nM with CSNK2A1;CSNK2A3 (CATDS: 1.1541786487004701E-2); 1330 nM in the test on CSNK2A2 (CATDS: 1.10304448511726E-2). In addition, the potency estimated from few doses is 746 nM with FLT4 (CATDS: 1.33586959494144E-2); 81.4 nM in the test on GAK (CATDS: 4.3588593109949197E-2); 129 nM in the test on GSK3A (CATDS: 3.2177955723616897E-2); 387 nM in the test on GSK3B (CATDS: 1.7633019943865499E-2); 1670 nM with NUAK1 (CATDS: 1.03638923622048E-2); 656 nM with PAK4 (CATDS: 1.4039072021364001E-2). Further, the potency estimated from few doses with PKN1 was 1630 nM; in the test on PKN3 [1] (compound concentrations: 100 nM and 1000 nM (sheet 'Samples'), CATDS: 1.05012639622415E-2), 1590 nM; in the test with PRKAG1 (CATDS: 3.6022361277962302E-2) it was 108 nM; in the test with Q6ZSR9 (CATDS: 1.44791042777868E-2), 607 nM; in the test on RET (CATDS: 1.69120998976478E-2) it was 424 nM; with SIK2 (CATDS: 1.66377583432985E-2), 439 nM.
Take `CSc1c(C2=C(c3cn(C)c4ccccc34)C(=O)NC2=O)c2ccccc2n1C` [RO0317340-000]: the potency estimated from few doses in the test on AAK1 (CATDS: 1) was 1170 nM.
As to `Cc1cccc(-c2nc(Nc3ccncc3)c3sccc3n2)n1` [GW869641X], the potency estimated from few doses in the test with PKN3 [1] (compound concentrations:100 nM and 1000 nM (sheet 'Samples')) is 97.8 nM. Also, the IC50 in the test on PKN3 [2] (read-out: Average, SD, n = 3) came to 1580 nM; with PKN3 [2] (read-out: Rep 1), 4190 nM; with PKN3 [2] (read-out: Rep 2), 472 nM; in the test with PKN3 [2] (read-out: Rep 4), 87.1 nM.
On to `CCn1c(-c2nonc2N)nc2c(C#CC(C)(C)O)nc(OC[C@@H](N)c3ccccc3)cc21` [GSK938890A], for which the potency estimated from few doses is 404 nM in the test on GSK3A (CATDS: 6.6915182583243901E-2); 446 nM in the test on GSK3B (CATDS: 6.5310864553074097E-2); 88.3 nM in the test with PAK4 (CATDS: 0.107853549418886); 23.6 nM with PKN3 [1] (compound concentrations: 100 nM and 1000 nM (sheet 'Samples'), CATDS: 0.20749541918588199). Moreover, the IC50 with PKN3 [2] (read-out: Average, SD, n = 4) was 97.8 nM; with PKN3 [2] (read-out: Rep 1) it was 310 nM; in the test on PKN3 [2] (read-out: Rep 2), 31.2 nM; in the test on PKN3 [2] (read-out: Rep 3), 28.1 nM; in the test on PKN3 [2] (read-out: Rep 4), 22.3 nM.

The record behind these values is paper PMC11062922 (Nature Chemical Biology, 2023).
